Laboratory results: the supplement of paper PMC10849652
Of roughly 8,800 targets only a part is listed; those with a hit were picked by preference. About 0.5% of all pairs of compound and target were hits.

What was measured:
Test in all cases: log2 fold change, soluble protein after heating vs DMSO (PISA); higher = thermal stabilisation; K562 lysate, 10 uM; active = over 0.2 and 3.5 SD of the protein, either way, in both replicates (recomputed)
erlotinib = compound: C#Cc1cccc(Nc2ncnc3cc(OCCOC)c(OCCOC)cc23)c1 [erlotinib]
Outline: (§1)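 Pellets of K562 cells were dounce-homogenised in PBS pH 7.4 with 1 mM MgCl2, and the crude extract was held at 1 mg/mL protein for a 30 min treatment with 10 μM compound. Aliquots were heated for 3 min over 48°C-58°C and pooled before NP-40 was added to 0.5% at 4°C. The supernatant from 21,000xg for 90 min was quantified by TMTpro 16plex LC-MS/MS with channel sums equalised. Values are reported from duplicates as log-two fold change in thermal stability relative to solvent controls.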

[1] = compound: C/C(=N\NC(=O)C1=CC(=CC=C1)S(=O)(=O)N2CCOCC2)/C3=C(C=CC(=C3)Cl)O
Outline: as §1

[2] = compound: C1=CC(=CC=C1C2=NC3=C(N2)C=C(C=C3)C(=O)N)OC4=CC=C(C=C4)Cl
Outline: as §1

[3] = compound: C1=CC2=C(C=CC(=C2)/C=C\3/C(=O)NC(=NCC4=CC=CS4)S3)N=C1
Outline: as §1

[4] = compound: C1=CC2=NC=CN=C2C=C1/C=C/3\C(=O)NC(=O)S3
Outline: as §1

[5] = compound: C1=CC=C(C=C1)C2=NC(=C(N2)C3=CC=NC=C3)C4=CC(=C(C=C4)Cl)O
Outline: as §1

[6] = compound: C1=CC=C2C(=C1)C3=NNC4=CC=CC(=C43)C2=O
Outline: as §1

[7] = compound: C1CCN(C1)C(=O)NC2=CC=CC(=C2)NC3=NC=C(C(=N3)NCCC4=CN=CN4)Br
Outline: as §1

[8] = compound: C1CN(CCC1(CC2=CC=C(C=C2)Cl)N)C3=NC=NC4=C3C=CN4
Outline: as §1

IRAK-1-4 Inhibitor I = compound: C1COCCN1CCN2C3=CC=CC=C3N=C2NC(=O)C4=CC(=CC=C4)[N+](=O)[O-] [IRAK-1-4 Inhibitor I]
Outline: as §1

ibrutinib = compound: C=CC(=O)N1CCC[C@@H](n2nc(-c3ccc(Oc4ccccc4)cc3)c3c(N)ncnc32)C1 [ibrutinib]
Outline: as §1

[9] = compound: CC(=O)c1cnc2ccc(-c3cc(Cl)c(O)c(Cl)c3)nc2c1N[C@H]1CC[C@H](CN(C)C)CC1
Outline: as §1

ralimetinib = compound: CC(C)(C)Cn1c(N)nc2ccc(-c3[nH]c(C(C)(C)C)nc3-c3ccc(F)cc3)nc21 [ralimetinib]
Outline: as §1

[10] = compound: CC(C)(O)CC(=O)NCCn1ccc2ncnc(Nc3ccc(Oc4cccc(C(F)(F)F)c4)c(Cl)c3)c21
Outline: as §1

[11] = compound: CC(C)C1=C2N=C(C=C(N2N=C1)NCC3=CC=CC=C3)NCCCCCCN
Outline: as §1

[12] = compound: CC1=C(C(CC(=O)N1)C2=CC=C(C=C2)C(F)(F)F)C(=O)NC3=C(C=C4C(=C3)C=NN4)F
Outline: as §1

[13] = compound: CC1=C(C2=C(C=C1)C(=O)C3=CC=CC=C3N2CCCN)C
Outline: as §1

[14] = compound: CC1=C(C=C(C=C1)NC(=O)C2=CC(=CC=C2)C(C)(C)C#N)NC3=CC4=C(C=C3)N=CN(C4=O)C
Outline: as §1

[15] = compound: CC1=C(C=C(C=C1)NC(=O)C2=CC(=CC=C2)N(C)C)NC(=O)C3=CC=C(C=C3)O
Outline: as §1

[16] = compound: CC1=CC=C(C=C1)SC2=C3C=C(SC3=CN=C2)C(=O)N
Outline: as §1

Chain of UniProt Q04726 (Q04726 whole entry, looked up): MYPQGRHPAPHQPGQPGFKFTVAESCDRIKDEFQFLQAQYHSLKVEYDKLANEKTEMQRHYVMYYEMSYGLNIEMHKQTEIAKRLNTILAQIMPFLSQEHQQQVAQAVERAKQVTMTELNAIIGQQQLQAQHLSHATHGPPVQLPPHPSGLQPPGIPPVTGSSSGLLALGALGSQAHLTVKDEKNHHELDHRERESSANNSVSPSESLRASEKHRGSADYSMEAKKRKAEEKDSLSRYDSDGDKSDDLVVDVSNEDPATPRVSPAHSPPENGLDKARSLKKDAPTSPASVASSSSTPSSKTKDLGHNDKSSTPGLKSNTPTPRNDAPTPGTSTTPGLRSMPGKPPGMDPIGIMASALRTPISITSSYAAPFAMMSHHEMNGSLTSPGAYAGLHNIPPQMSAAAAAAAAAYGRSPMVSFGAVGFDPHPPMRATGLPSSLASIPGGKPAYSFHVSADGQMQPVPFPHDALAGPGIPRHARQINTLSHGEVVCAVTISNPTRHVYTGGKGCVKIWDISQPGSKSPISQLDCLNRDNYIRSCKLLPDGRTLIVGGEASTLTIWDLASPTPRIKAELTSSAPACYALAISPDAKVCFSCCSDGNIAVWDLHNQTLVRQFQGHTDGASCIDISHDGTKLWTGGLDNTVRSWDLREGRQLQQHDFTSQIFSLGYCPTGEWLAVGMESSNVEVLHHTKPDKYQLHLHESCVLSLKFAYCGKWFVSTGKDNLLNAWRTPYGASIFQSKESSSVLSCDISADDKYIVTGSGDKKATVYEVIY
Chain of UniProt Q9NNW7 (Q9NNW7 whole entry, looked up): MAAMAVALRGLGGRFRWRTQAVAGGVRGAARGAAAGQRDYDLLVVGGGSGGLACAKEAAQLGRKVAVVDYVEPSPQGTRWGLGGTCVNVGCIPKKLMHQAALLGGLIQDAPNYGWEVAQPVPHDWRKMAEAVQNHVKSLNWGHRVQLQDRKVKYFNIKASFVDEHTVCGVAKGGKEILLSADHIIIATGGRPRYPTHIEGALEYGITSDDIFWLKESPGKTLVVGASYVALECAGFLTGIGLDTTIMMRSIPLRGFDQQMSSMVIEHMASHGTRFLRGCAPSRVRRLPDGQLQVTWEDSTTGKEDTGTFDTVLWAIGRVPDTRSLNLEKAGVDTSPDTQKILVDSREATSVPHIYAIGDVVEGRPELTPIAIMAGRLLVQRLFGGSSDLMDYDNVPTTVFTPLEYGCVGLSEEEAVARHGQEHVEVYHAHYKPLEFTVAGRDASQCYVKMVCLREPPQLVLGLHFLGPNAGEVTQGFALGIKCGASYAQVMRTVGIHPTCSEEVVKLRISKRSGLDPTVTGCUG
Chain of UniProt Q12788 (Q12788 whole entry, looked up): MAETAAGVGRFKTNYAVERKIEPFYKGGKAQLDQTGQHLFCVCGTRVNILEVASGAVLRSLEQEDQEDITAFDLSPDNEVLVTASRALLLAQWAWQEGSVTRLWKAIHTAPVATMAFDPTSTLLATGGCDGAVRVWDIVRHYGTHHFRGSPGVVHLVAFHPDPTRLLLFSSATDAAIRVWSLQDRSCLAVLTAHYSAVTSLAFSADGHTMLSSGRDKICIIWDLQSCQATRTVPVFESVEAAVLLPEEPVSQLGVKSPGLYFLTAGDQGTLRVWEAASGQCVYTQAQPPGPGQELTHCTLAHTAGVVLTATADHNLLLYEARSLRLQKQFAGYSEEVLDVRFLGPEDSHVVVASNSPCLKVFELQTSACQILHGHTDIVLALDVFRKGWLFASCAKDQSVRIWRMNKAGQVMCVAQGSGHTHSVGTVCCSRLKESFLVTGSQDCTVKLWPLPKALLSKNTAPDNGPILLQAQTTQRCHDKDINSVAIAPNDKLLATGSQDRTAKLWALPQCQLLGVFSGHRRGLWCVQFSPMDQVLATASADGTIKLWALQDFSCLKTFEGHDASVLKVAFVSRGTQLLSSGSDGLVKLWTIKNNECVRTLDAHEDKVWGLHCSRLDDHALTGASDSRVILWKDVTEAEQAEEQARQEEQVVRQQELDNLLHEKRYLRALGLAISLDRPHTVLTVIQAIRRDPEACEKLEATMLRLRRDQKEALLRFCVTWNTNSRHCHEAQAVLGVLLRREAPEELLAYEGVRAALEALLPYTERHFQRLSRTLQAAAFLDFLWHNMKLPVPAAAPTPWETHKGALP
Chain of UniProt Q8IWV7 (Q8IWV7 whole entry, looked up): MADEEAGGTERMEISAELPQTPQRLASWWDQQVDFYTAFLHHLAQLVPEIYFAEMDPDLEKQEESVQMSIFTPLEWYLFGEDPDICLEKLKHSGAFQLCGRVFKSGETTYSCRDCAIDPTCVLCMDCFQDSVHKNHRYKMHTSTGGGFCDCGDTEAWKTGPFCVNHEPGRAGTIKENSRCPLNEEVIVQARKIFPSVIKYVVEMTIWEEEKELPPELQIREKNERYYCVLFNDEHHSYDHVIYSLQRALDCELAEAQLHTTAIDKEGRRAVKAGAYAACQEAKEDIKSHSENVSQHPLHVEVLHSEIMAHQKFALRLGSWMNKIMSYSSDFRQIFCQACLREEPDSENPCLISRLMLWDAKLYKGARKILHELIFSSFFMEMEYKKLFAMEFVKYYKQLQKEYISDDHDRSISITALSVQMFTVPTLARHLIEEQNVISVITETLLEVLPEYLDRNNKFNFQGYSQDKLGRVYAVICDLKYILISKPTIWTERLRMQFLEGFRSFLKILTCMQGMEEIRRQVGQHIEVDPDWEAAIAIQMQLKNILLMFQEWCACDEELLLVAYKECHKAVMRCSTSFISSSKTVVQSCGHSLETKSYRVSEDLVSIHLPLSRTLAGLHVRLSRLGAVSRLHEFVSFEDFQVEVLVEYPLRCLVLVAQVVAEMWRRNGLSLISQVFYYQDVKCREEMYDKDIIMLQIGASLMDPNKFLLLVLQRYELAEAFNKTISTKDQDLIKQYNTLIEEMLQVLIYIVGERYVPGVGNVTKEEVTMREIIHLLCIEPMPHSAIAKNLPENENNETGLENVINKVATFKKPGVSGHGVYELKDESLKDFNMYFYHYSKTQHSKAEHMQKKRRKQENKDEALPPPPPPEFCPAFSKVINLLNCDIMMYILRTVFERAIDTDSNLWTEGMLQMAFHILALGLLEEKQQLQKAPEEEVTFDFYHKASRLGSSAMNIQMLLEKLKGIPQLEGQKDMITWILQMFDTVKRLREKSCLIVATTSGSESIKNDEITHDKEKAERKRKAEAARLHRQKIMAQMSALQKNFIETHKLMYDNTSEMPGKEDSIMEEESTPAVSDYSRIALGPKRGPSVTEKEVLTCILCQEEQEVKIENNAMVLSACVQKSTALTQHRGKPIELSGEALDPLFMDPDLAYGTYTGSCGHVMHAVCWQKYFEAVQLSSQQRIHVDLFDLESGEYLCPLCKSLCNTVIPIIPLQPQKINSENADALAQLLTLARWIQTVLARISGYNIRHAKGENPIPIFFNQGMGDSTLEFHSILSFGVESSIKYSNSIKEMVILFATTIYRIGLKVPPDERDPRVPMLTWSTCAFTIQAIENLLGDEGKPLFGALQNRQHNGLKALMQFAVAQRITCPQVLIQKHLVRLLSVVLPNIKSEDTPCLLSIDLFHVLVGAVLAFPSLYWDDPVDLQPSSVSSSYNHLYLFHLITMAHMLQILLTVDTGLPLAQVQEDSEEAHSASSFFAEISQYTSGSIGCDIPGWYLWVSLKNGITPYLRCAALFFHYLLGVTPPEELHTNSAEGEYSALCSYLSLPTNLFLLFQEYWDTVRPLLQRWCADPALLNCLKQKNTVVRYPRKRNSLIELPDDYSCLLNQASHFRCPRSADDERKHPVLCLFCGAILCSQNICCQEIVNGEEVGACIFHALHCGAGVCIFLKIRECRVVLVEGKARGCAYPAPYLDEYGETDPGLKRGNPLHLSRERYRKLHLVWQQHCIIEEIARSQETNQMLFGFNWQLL
Chain of UniProt Q9BUF5 (Q9BUF5 whole entry, looked up): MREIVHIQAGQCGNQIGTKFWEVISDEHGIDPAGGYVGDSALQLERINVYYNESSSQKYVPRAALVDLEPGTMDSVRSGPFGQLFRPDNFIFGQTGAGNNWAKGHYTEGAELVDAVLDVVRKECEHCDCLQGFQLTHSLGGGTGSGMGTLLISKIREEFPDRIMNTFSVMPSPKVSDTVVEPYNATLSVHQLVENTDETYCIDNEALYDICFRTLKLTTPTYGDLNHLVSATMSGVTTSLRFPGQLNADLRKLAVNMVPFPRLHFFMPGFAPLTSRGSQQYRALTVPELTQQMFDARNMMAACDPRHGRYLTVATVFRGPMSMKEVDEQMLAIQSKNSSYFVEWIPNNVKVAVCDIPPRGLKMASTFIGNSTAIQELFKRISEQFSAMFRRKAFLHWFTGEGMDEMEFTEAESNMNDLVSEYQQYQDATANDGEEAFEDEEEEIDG
Chain of UniProt Q14166 (Q14166 whole entry, looked up): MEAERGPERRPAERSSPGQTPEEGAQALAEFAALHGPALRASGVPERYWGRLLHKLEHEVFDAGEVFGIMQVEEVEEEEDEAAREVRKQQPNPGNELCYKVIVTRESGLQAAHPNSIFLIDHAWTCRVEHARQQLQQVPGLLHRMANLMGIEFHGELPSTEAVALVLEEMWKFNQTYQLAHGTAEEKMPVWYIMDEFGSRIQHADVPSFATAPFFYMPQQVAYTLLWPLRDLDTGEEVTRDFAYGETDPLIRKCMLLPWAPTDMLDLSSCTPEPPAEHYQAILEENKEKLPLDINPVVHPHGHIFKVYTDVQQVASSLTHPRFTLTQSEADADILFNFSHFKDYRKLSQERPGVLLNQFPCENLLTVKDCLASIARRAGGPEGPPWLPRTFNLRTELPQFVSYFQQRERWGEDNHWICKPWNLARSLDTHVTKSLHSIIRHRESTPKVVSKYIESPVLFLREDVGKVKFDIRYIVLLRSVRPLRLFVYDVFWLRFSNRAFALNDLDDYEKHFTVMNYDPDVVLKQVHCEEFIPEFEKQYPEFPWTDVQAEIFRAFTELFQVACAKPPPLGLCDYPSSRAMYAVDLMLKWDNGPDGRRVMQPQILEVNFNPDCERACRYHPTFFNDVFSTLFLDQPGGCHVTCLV

Row | Target | log2 fold change (erlotinib) | log2 fold change [1] | log2 fold change [2] | log2 fold change [3] | log2 fold change [4] | log2 fold change [5] | log2 fold change [6] | log2 fold change [7] | log2 fold change [8] | log2 fold change (IRAK-1-4 Inhibitor I) | log2 fold change (ibrutinib) | log2 fold change [9] | log2 fold change (ralimetinib) | log2 fold change [10] | log2 fold change [11] | log2 fold change [12] | log2 fold change [13] | log2 fold change [14] | log2 fold change [15] | log2 fold change [16]
1 | TBL3 (UniProt Q12788) | 0.082 (inactive) | -0.001 (inactive) | -0.071 (inactive) | 0.037 (inactive) | 0.012 (inactive) | 0.017 (inactive) | 0.043 (inactive) | 0.074 (inactive) | -0.016 (inactive) | 0.01 (inactive) | -0.006 (inactive) | -0.016 (inactive) | 0.027 (inactive) | 0.001 (inactive) | 0.026 (inactive) | 0.013 (inactive) | -0.017 (inactive) | 0.027 (inactive) | 0.046 (inactive) | 0.008 (inactive)
2 | UBR1 (UniProt Q8IWV7) | 0.01 (inactive) | 0.058 (inactive) | -0.055 (inactive) | -0.002 (inactive) | 0.026 (inactive) | 0.015 (inactive) | -0.016 (inactive) | -0.047 (inactive) | 0.008 (inactive) | 0.002 (inactive) | 0.007 (inactive) | 0.005 (inactive) | 0.015 (inactive) | -0.044 (inactive) | -0.014 (inactive) | -0.011 (inactive) | 0.004 (inactive) | -0.004 (inactive) | -0.03 (inactive) | -0.008 (inactive)
3 | TRAF2 isoform 2 (UniProt Q12933) | 0.026 (inactive) | -0.002 (inactive) | 0.008 (inactive) | 0.013 (inactive) | -0.016 (inactive) | -0.01 (inactive) | -0.015 (inactive) | -0.008 (inactive) | 0.029 (inactive) | 0.033 (inactive) | -0.026 (inactive) | -0.002 (inactive) | 0.022 (inactive) | -0.022 (inactive) | -0.051 (inactive) | -0.004 (inactive) | -0.028 (inactive) | 0.029 (inactive) | -0.009 (inactive) | -0.006 (inactive)
4 | UFSP2 (UniProt Q9NUQ7) | -0.04 (inactive) | -0.034 (inactive) | 0.028 (inactive) | 0.098 (inactive) | -0.015 (inactive) | -0.042 (inactive) | -0.055 (inactive) | -0.026 (inactive) | -0.037 (inactive) | 0.023 (inactive) | 0.004 (inactive) | -0.005 (inactive) | 0.023 (inactive) | -0.004 (inactive) | -0.023 (inactive) | 0.01 (inactive) | 0.005 (inactive) | -0.036 (inactive) | -0.003 (inactive) | -0.006 (inactive)
5 | TRAPPC12 (UniProt Q8WVT3) | -0.049 (inactive) | -0.01 (inactive) | -0.048 (inactive) | -0.047 (inactive) | -0.018 (inactive) | -0.005 (inactive) | -0.061 (inactive) | -0.003 (inactive) | -0.005 (inactive) | 0.027 (inactive) | 0.001 (inactive) | -0.011 (inactive) | 0.064 (inactive) | 0.02 (inactive) | -0.014 (inactive) | -0.022 (inactive) | -0.003 (inactive) | 0.008 (inactive) | -0.001 (inactive) | 0.009 (inactive)
6 | TTLL12 (UniProt Q14166) | 0.006 (inactive) | 0.049 (inactive) | -0.047 (inactive) | 0.036 (inactive) | 0.027 (inactive) | 0.005 (inactive) | -0.023 (inactive) | 0 (inactive) | 0.021 (inactive) | -0.016 (inactive) | -0.018 (inactive) | 0.003 (inactive) | 0.026 (inactive) | 0.005 (inactive) | 0.044 (inactive) | -0.026 (inactive) | -0.032 (inactive) | -0.008 (inactive) | 0.031 (inactive) | 0.012 (inactive)
7 | TESC (UniProt Q96BS2) | -0.043 (inactive) | 0.042 (inactive) | 0.03 (inactive) | 0.074 (inactive) | -0.042 (inactive) | -0.006 (inactive) | 0.036 (inactive) | 0.003 (inactive) | 0.04 (inactive) | -0.003 (inactive) | 0.065 (inactive) | -0.029 (inactive) | 0.005 (inactive) | 0.056 (inactive) | -0.055 (inactive) | 0.043 (inactive) | 0.015 (inactive) | 0 (inactive) | -0.013 (inactive) | -0.077 (inactive)
8 | TLE3 isoform 4 (UniProt Q04726) | 0.005 (inactive) | -0.025 (inactive) | 0.03 (inactive) | -0.012 (inactive) | 0 (inactive) | 0.016 (inactive) | -0.002 (inactive) | -0.006 (inactive) | 0.029 (inactive) | -0.016 (inactive) | -0.002 (inactive) | -0.01 (inactive) | 0.003 (inactive) | -0.005 (inactive) | 0 (inactive) | -0.023 (inactive) | 0.012 (inactive) | -0.016 (inactive) | 0.003 (inactive) | -0.022 (inactive)
9 | TK1 (UniProt P04183) | 0.003 (inactive) | -0.112 (inactive) | 0.036 (inactive) | -0.001 (inactive) | 0.028 (inactive) | -0.003 (inactive) | 0.021 (inactive) | 0.013 (inactive) | 0.017 (inactive) | 0.008 (inactive) | 0.004 (inactive) | -0.004 (inactive) | 0.023 (inactive) | -0.022 (inactive) | -0.029 (inactive) | 0 (inactive) | 0.006 (inactive) | 0.046 (inactive) | -0.014 (inactive) | -0.006 (inactive)
10 | TMEM97 (UniProt Q5BJF2) | 0.01 (inactive) | 0.043 (inactive) | 0.036 (inactive) | 0.007 (inactive) | 0.019 (inactive) | 0 (inactive) | 0.002 (inactive) | -0.033 (inactive) | 0.018 (inactive) | 0.091 (inactive) | 0.01 (inactive) | 0.012 (inactive) | 0.004 (inactive) | -0.056 (inactive) | -0.034 (inactive) | -0.025 (inactive) | -0.032 (inactive) | 0.003 (inactive) | 0.042 (inactive) | -0.017 (inactive)
11 | TRMT2A (UniProt Q8IZ69) | -0.042 (inactive) | -0.015 (inactive) | -0.007 (inactive) | 0.012 (inactive) | -0.012 (inactive) | -0.012 (inactive) | -0.004 (inactive) | -0.005 (inactive) | 0.002 (inactive) | -0.007 (inactive) | 0.002 (inactive) | 0.005 (inactive) | 0.026 (inactive) | -0.005 (inactive) | 0.001 (inactive) | 0.012 (inactive) | -0.007 (inactive) | -0.03 (inactive) | 0.035 (inactive) | 0.008 (inactive)
12 | TUBB6 (UniProt Q9BUF5) | 0.039 (inactive) | 0.051 (inactive) | -0.002 (inactive) | 0.017 (inactive) | 0 (inactive) | 0.005 (inactive) | 0.009 (inactive) | -0.013 (inactive) | 0.057 (inactive) | -0.003 (inactive) | -0.005 (inactive) | 0.012 (inactive) | 0.023 (inactive) | -0.038 (inactive) | 0.027 (inactive) | 0.012 (inactive) | 0.025 (inactive) | -0.024 (inactive) | -0.009 (inactive) | 0.025 (inactive)
13 | TXNRD2 (UniProt Q9NNW7) | -0.01 (inactive) | -0.085 (inactive) | 0.049 (inactive) | 0.008 (inactive) | -0.025 (inactive) | 0.009 (inactive) | -0.031 (inactive) | 0.017 (inactive) | 0.044 (inactive) | -0.007 (inactive) | 0.014 (inactive) | -0.002 (inactive) | 0.025 (inactive) | -0.107 (inactive) | 0 (inactive) | 0.008 (inactive) | -0.038 (inactive) | -0.014 (inactive) | 0.001 (inactive) | 0.006 (inactive)
14 | TPM1 isoform 4 (UniProt P09493) | -0.126 (inactive) | -0.004 (inactive) | 0.005 (inactive) | 0.018 (inactive) | 0.114 (inactive) | -0.026 (inactive) | -0.015 (inactive) | 0.014 (inactive) | -0.052 (inactive) | -0.009 (inactive) | -0.019 (inactive) | 0.009 (inactive) | 0.001 (inactive) | -0.011 (inactive) | -0.024 (inactive) | -0.011 (inactive) | 0.062 (inactive) | 0.011 (inactive) | -0.022 (inactive) | 0.001 (inactive)
15 | UBAP2L isoform 5 (UniProt Q14157) | -0.021 (inactive) | -0.019 (inactive) | 0.035 (inactive) | 0.008 (inactive) | 0.027 (inactive) | -0.184 (inactive) | 0.065 (inactive) | 0.009 (inactive) | -0.023 (inactive) | 0.065 (inactive) | 0.024 (inactive) | 0.028 (inactive) | -0.026 (inactive) | -0.055 (inactive) | 0.019 (inactive) | 0.009 (inactive) | 0.024 (inactive) | -0.529 (active) | -0.009 (inactive) | 0.003 (inactive)
